Conditions in all cases: mRNA level, 48 h; actives raise or lower the signal
Read-out in experiment [1]: Glutathione S-transferase M3 (GSTM3), GSTM3 (gene 2947)
The experiment is described as follows: LTEA_HepaRG_GSTM3: Life Technologies and Expression Analysis (LTEA) Assay for Glutathione S-transferase M3 (GSTM3) using HepaRG (AID 2283501). A digest of the protocol: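 HepaRG, plated 48 h, then serum-free induction medium; test chemical 48 h, duplicate; 100 uM top, half-log x8, 0.5% DMSO. Read-out: GSTM3 mRNA (TaqMan qRT-PCR, Fluidigm array). Bidirectional fit vs DMSO.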

Read-out in experiment [2]: Hypoxia-inducible factor 1-alpha (Homo sapiens) (UniProt Q16665)
Put plainly: LTEA_HepaRG_HIF1A: Life Technologies and Expression Analysis (LTEA) Assay for Hypoxia-inducible factor 1 (HIF1A) Trancription factor using HepaRG (AID 2283503).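 Also: HIF1A transcript by TaqMan qRT-PCR normalized to ACTB GAPDH and POLR2A.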 In a few lines: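 Gain- or loss-of-signal HIF1A mRNA changes are fitted against a DMSO baseline. HepaRG cultures receive eight concentrations, highest 100 uM, for 48 h in serum-free induction medium with 0.5% DMSO.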

Read-out in another experiment: HGF (gene 3082)
The experiment is described as follows: LTEA_HepaRG_HGF: Life Technologies and Expression Analysis (LTEA) Assay for Hepatocyte Growth Facto (HGF) using HepaRG (AID 2283505). A digest of the protocol:
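Read-out is HGF transcript level by qRT-PCR, normalized to three housekeeping genes, fitted bidirectionally against 0.5% DMSO vehicle. Human HepaRG cells received test chemicals for 48 h at up to 100 uM.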

Read-out in experiment [3]: Insulin Like Growth Factor 1 (IGF1), IGF1 (gene 3479)
Put plainly: LTEA_HepaRG_IGF1: Life Technologies and Expression Analysis (LTEA) Assay for Insulin Like Growth Factor 1 (IGF1) using HepaRG (AID 2283506). In a few lines:
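qRT-PCR readout of IGF1 mRNA, normalized to three housekeeping genes, after 48 h chemical exposure of HepaRG cells. Concentrations: 8-point half-log series, top 100 uM, 0.5% DMSO vehicle. Gain or loss fitted against DMSO baseline.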

Read-out in experiment [4]: Insulin-like growth factor-binding protein 1 (IGFBP1), IGFBP1 (gene 3484)
Put plainly: LTEA_HepaRG_IGFBP1: Life Technologies and Expression Analysis (LTEA) Assay for Insulin-like growth factor-binding protein 1 (IGFBP1) using HepaRG (AID 2283508). A digest of the protocol: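 Thawed HepaRG cells are plated for 48 h, switched to serum-free induction medium, then dosed in duplicate for another 48 h (100 uM top, half-log steps). Lysates in RLT go to qRT-PCR, and gain or loss of signal is fitted relative to vehicle.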

Read-out in experiment [5]: Interleukin 6 (IL6), IL6 (gene 3569)
Put plainly: LTEA_HepaRG_IL6: Life Technologies and Expression Analysis (LTEA) Assay for Interleukin 6 (IL6) using HepaRG (AID 2283509). A digest of the protocol: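 qRT-PCR read-out of IL6 transcript, normalized to three housekeeping genes, after 48 h chemical exposure of HepaRG cells; 8-point half-log series, top 100 uM, 0.5% DMSO vehicle. Bidirectional curve fitting against DMSO baseline.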

Read-out in experiment [6]: Interleukin 6 Receptor (IL6R), IL6R (gene 3570)
Put plainly: LTEA_HepaRG_IL6R: Life Technologies and Expression Analysis (LTEA) Assay for Interleukin 6 Receptor (IL6R) using HepaRG (AID 2283510). In a few lines: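 HepaRG, 48 h exposure, 8-pt half-log series, top 100 uM, 0.5% DMSO vehicle, duplicates. Read-out: TaqMan qRT-PCR of IL6R transcript, housekeeping-gene normalized. Gain or loss fitted relative to DMSO baseline.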

Read-out in experiment [7]: Keratin 19 (KRT19), KRT19 (gene 3880)
Put plainly: LTEA_HepaRG_KRT19: Life Technologies and Expression Analysis (LTEA) Assay for Keratin 19 (KRT19) using HepaRG (AID 2283512). A digest of the protocol: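 KRT19 transcript levels, measured by Fluidigm qRT-PCR against three housekeeping genes, are fitted for gain or loss of signal relative to DMSO. Human HepaRG cells receive test chemicals (top 100 uM, half-log steps, 0.5% DMSO) for 48 hours.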

Read-out in experiment [8]: JUN Transcription Factor, JUN (gene 3725)
The experiment is described as follows: LTEA_HepaRG_JUN: Life Technologies and Expression Analysis (LTEA) Assay for JUN Transcription Factor using HepaRG (AID 2283513). A digest of the protocol:
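HepaRG, 48 h exposure, 8-pt half-log series top 100 uM, 0.5% DMSO, duplicate. JUN mRNA by qRT-PCR (Fluidigm), housekeeping-normalized (ACTB/GAPDH/POLR2A); bidirectional curve fit vs DMSO baseline.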

Read-out in experiment [9]: Lipase C (LIPC), LIPC (gene 3990)
The experiment is described as follows: LTEA_HepaRG_LIPC: Life Technologies and Expression Analysis (LTEA) Assay for Lipase C (LIPC) using HepaRG (AID 2283514). In a few lines:
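HepaRG, 48 h exposure, 8-pt half-log series from 100 uM in 0.5% DMSO, duplicates. Readout: LIPC mRNA by Fluidigm qRT-PCR, housekeeping-normalized (ACTB/GAPDH/POLR2A). Gain or loss fitted bidirectionally against DMSO baseline.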

Read-out in experiment [10]: Lipoprotein lipase (LPL), LPL (gene 4023)
The experiment is described as follows: LTEA_HepaRG_LPL: Life Technologies and Expression Analysis (LTEA) Assay for Lipoprotein lipase (LPL) using HepaRG (AID 2283515). A digest of the protocol:
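HepaRG, 48 h exposure, 8-pt half-log dilutions from 100 uM, 0.5% DMSO vehicle, duplicates; qRT-PCR (Fluidigm array) of LPL mRNA vs housekeeping genes; bidirectional curve fit relative to DMSO baseline.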

Read-out in experiment [11]: MicroRNA 122 (MIR122), gene 406906
Put plainly: LTEA_HepaRG_MIR122: Life Technologies and Expression Analysis (LTEA) Assay for MicroRNA 122 (MIR122) using HepaRG (AID 2283516). Also: the transcript read is the microRNA miR-122. A digest of the protocol:
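qRT-PCR read-out (TaqMan, Fluidigm array), normalized to three housekeeping genes; HepaRG cells dosed 48 h at 8 concentrations up to 100 uM in 0.5% DMSO, duplicate; gain or loss fitted against DMSO baseline.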

Read-out in experiment [12]: matrix metalloproteinase-10 (MMP10), MMP10 (gene 4319)
Put plainly: LTEA_HepaRG_MMP10: Life Technologies and Expression Analysis (LTEA) Assay for matrix metalloproteinase-10 (MMP10) using HepaRG (AID 2283517). A digest of the protocol: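 Transcript levels come from Fluidigm qRT-PCR normalized to three housekeeping genes, with curves fitted bidirectionally against 0.5% DMSO. Human HepaRG cells were dosed for 48 hours at concentrations up to 100 uM.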

Read-out in another experiment: MYC, MYC (gene 4609)
The experiment is described as follows: LTEA_HepaRG_MYC: Life Technologies and Expression Analysis (LTEA) Assay for MYC using HepaRG (AID 2283518). A digest of the protocol: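 HepaRG, ~100,000 cells/well, collagen I; 48 h plating; serum-free induction medium; 48 h dosing, duplicate, 100 uM top, half-log, 0.5% DMSO; total RNA → qRT-PCR MYC; gain/loss fit vs DMSO.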

Read-out in experiment [13]: matrix metalloproteinase-3 (MMP3), MMP3 (gene 4314)
The experiment is described as follows: LTEA_HepaRG_MMP3: Life Technologies and Expression Analysis (LTEA) Assay for matrix metalloproteinase-3 (MMP3) using HepaRG (AID 2283519). In a few lines:
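qRT-PCR read-out of MMP3 mRNA (normalised to three housekeeping genes) in HepaRG liver cells after 48 h chemical exposure; 8-point half-log series, top 100 uM, 0.5% DMSO vehicle. Bidirectional curve fitting against DMSO baseline.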

Read-out in experiment [14]: Protein phosphatase 2A (PPP2R4), PTPA (gene 5524)
Put plainly: LTEA_HepaRG_PPP2R4: Life Technologies and Expression Analysis (LTEA) Assay for Protein phosphatase 2A (PPP2R4) using HepaRG (AID 2283522). In a few lines: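 HepaRG, 48 h exposure, 8-pt half-log series from 100 uM, 0.5% DMSO vehicle, duplicates. Readout: PPP2R4 mRNA, Fluidigm qRT-PCR, housekeeping-normalized. Bidirectional curve fit vs DMSO baseline.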

Read-out in experiment [15]: Phosphatase and tensin (PTEN), PTEN (gene 5728)
The experiment is described as follows: LTEA_HepaRG_PTEN: Life Technologies and Expression Analysis (LTEA) Assay for Phosphatase and tensin (PTEN) using HepaRG (AID 2283523). A digest of the protocol: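 HepaRG, 48 h exposure, 8-pt half-log series from 100 uM top, 0.5% DMSO vehicle, duplicates. Readout: Fluidigm qRT-PCR of PTEN transcript; housekeeping normalization (ACTB, GAPDH, POLR2A). Gain or loss fitted relative to DMSO baseline.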

Read-out in experiment [16]: solute carrier (SLC22A1), SLC22A1 (gene 6580)
Put plainly: LTEA_HepaRG_SLC22A1: Life Technologies and Expression Analysis (LTEA) Assay for solute carrier (SLC22A1) using HepaRG (AID 2283524). A digest of the protocol:
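qRT-PCR readout (TaqMan, Fluidigm arrays) of SLC22A1 transcript, normalized to three housekeeping genes; bidirectional curve fit relative to 0.5% DMSO vehicle. Differentiated human HepaRG cells, 48 h chemical exposure, top concentration 100 uM, half-log steps, eight points.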

Read-out in experiment [17]: Pyruvate Dehydrogenase Kinase 4 (PDK4), PDK4 (gene 5166)
Put plainly: LTEA_HepaRG_PDK4: Life Technologies and Expression Analysis (LTEA) Assay for Pyruvate Dehydrogenase Kinase 4 (PDK4) using HepaRG (AID 2283525). A digest of the protocol:
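HepaRG (human liver line), 48 h chemical exposure, 8-pt half-log CRC top 100 uM, 0.5% DMSO vehicle, duplicates. Readout: TaqMan qRT-PCR of PDK4 mRNA, housekeeping-normalized; gain/loss fit relative to DMSO baseline.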

Read-out in experiment [18]: Nuclear factor NF-kappa-B p105 subunit (Homo sapiens) (UniProt P19838)
The experiment is described as follows: LTEA_HepaRG_NFKB1: Life Technologies and Expression Analysis (LTEA) Assay for Nuclear Factor Kappa B Subunit 1 (NFKB1) using HepaRG (AID 2283521).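 Also: differentiated human HepaRG liver cells in serum-free induction medium; TaqMan qRT-PCR transcript normalised to ACTB GAPDH and POLR2A housekeeping genes.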 In a few lines:
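NFKB1 transcript was measured by TaqMan qRT-PCR on Fluidigm arrays, normalised to three housekeeping genes and fitted in both directions against 0.5% DMSO. HepaRG cells were dosed in duplicate for 48 h in serum-free induction medium, eight half-log steps from 100 uM.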

Calls of active or inactive are those of the source. The calls were made as follows: active = hit-call score of the fitted dose curve at least 0.9, where 1 is the maximum; inactive = score below 0.9.

Here are results for 4 compounds from PubChem BioAssay (EPA / NIEHS).

Usually AC50 stands for the concentration at which the activity in the assay is half-maximal.

Sequence of Hypoxia-inducible factor 1-alpha (Homo sapiens) (Q16665 whole entry, looked up): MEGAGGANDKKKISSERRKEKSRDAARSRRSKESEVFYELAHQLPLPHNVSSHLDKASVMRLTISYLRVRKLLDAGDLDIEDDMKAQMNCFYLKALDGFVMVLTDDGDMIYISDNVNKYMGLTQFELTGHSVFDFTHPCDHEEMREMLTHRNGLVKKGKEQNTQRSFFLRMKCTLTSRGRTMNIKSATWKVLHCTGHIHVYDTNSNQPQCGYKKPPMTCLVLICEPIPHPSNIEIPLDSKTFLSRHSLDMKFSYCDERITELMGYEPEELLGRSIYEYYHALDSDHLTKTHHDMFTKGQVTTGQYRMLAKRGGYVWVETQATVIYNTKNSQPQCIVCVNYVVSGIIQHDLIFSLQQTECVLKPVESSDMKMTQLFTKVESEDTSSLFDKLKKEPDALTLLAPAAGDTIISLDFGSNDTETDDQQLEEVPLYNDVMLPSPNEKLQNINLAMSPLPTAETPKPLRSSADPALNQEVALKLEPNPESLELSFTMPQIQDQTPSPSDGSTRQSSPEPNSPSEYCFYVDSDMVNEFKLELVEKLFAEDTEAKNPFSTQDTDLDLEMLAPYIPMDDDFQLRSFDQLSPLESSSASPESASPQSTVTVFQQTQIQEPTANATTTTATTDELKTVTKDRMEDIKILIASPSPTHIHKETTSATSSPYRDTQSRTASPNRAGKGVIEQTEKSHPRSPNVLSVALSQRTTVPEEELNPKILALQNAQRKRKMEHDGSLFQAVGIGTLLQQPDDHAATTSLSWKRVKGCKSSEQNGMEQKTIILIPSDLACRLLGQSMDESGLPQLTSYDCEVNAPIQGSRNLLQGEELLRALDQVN
Sequence of Nuclear factor NF-kappa-B p105 subunit (Homo sapiens) (P19838 whole entry, looked up): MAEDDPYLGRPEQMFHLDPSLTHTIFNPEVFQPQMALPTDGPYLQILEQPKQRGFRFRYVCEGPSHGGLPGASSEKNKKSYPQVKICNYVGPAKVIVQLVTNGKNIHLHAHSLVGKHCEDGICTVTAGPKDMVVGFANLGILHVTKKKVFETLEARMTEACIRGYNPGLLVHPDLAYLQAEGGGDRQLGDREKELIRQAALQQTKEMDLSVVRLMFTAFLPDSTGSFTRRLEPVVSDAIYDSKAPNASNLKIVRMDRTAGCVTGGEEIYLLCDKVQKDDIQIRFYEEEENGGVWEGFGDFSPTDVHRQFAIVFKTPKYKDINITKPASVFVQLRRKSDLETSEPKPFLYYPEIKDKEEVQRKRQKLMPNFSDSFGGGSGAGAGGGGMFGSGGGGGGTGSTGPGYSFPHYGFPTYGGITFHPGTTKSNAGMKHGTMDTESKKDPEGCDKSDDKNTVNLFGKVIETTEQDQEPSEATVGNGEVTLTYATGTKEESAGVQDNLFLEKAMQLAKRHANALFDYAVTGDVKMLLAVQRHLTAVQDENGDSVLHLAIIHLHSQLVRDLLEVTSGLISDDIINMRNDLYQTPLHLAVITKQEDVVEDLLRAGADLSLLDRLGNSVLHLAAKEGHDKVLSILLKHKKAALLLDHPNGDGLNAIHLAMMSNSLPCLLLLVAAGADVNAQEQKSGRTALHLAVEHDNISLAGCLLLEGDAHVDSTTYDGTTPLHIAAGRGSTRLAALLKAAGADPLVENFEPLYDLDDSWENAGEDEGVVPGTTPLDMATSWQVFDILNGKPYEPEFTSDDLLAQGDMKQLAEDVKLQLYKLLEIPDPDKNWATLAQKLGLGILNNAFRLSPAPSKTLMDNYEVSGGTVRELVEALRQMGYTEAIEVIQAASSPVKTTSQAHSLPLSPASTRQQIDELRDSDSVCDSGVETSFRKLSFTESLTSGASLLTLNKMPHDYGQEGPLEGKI

As for `COc1ccccc1N`, the call (in experiment [1]; in [2]; in the experiment with HGF (gene 3082); in [3]; in experiment [4]; in experiment [5]) was inactive. The result in [6], in [7], in experiment [8], in experiment [9], in experiment [10] and in [11] was inactive. Further, the outcome in experiment [12] is “inactive”; in the experiment with MYC, MYC (gene 4609) it was “inactive”; in experiment [13] it was “inactive”; in experiment [14] it was “inactive”; in experiment [15] it was “inactive”; in experiment [16] it was “inactive”. Besides, the result in [17] was inactive.
Regarding `Clc1cccc(Cl)c1Cl`, the call (in experiment [1]; in experiment [2]; with HGF (gene 3082); in [3]; in experiment [4]; in experiment [5]) was inactive. The call in [7], in [8], in [9], in [10], in [11] and in experiment [12] was inactive. Moreover, the outcome in the experiment with MYC, MYC (gene 4609) was “inactive”; in experiment [13] it was “inactive”; in [18] it was “inactive”; in experiment [14], “inactive”; in experiment [15], “inactive”; in [16], “inactive”. Also, in experiment [17], the compound was called inactive.
Take `Oc1c(Cl)cc(Cl)cc1Cl`: the call in experiment [1], in experiment [2], in experiment [3], in experiment [4], in [5] and in experiment [6] was inactive. Also, the call in experiment [7], in [8], in experiment [9], in experiment [10], in experiment [11] and in [12] was inactive. For the same compound, the outcome with MYC, MYC (gene 4609) is “inactive”; in experiment [13], “inactive”; in experiment [14], “inactive”; in experiment [15], “inactive”; in [16], “inactive”; in [17], “inactive”.
Consider `Oc1cc(Cl)c(Cl)cc1Cl`, for which the call (in experiment [2]; with HGF (gene 3082); in experiment [3]; in experiment [4]; in [5]; in experiment [6]) was inactive. Besides, the outcome in [8] was “inactive”; in experiment [9], “inactive”; in experiment [10] it was “inactive”; in experiment [11], “inactive”; in experiment [12], “inactive”; in the experiment with MYC, MYC (gene 4609) it was “inactive”. Further, the result in [13], in [18], in experiment [14], in experiment [15], in [16] and in [17] was inactive. In addition, the AC50 in [7] was 50 µM (active).
